Bioassay records: PubChem BioAssay, National Center for Advancing Translational Sciences (NCATS)
MARV entry inh: qHTS for inhibitors of binding or entry into cells for Marburg Virus. Marburg virus pseudotyped entry inhibition, cell reporter. Potency, µM (highest dose often 37.8 µM), inactives show at the highest dose activity change, negative = inhibition, hits mostly inhibitors. 300,000 tested, 1.8% active; calls by dose curve; tested in HEK293 cells; also: potency is read from the fitted curve at half-maximal effect; % is scaled to controls: 0 for no effect and ±100 for the full control effect
Pf growth 48h: Primary qHTS for delayed death inhibitors of the malarial parasite plastid, 48 hour incubation; P. falciparum luciferase growth in erythrocytes, 48 h; Potency, µM (top dose mostly 28.7 µM), without a hit: at the highest dose activity change, negative = inhibition, actives largely listed as inhibitors; 310,000 tested, 5.9% active; also: potency is read from the fitted curve at half-maximal effect; % is scaled to controls: 0 for no effect and ±100 for the full control effect
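Firefly luciferase activity from engineered P. falciparum reports growth; inhibitors lower the luminescent signal. Cultures contained 2% hematocrit erythrocytes at 0.1% final parasitemia.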
Pf growth 96h: Primary qHTS for delayed death inhibitors of the malarial parasite plastid, 96 hour incubation. P. falciparum luciferase reporter growth, 96 h. 320,000 tested, 6.9% active. AID 504834, 2011. Potency, µM (top dose mostly 28.7 µM), inactives show at the highest dose activity change, negative = inhibition, actives largely listed as inhibitors; also: potency is read from the fitted curve at half-maximal effect; % is scaled to controls: 0 for no effect and ±100 for the full control effect
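P. falciparum expressing integrated firefly luciferase grown in erythrocytes (2% hematocrit, 0.05% parasitemia final) with compounds for 96 hours at 37 C, 5% CO2. Growth inhibition read as loss of luminescence after adding luciferase detection reagent.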
CHX counter: Cycloheximide Counterscreen for Small Molecule Inhibitors of Shiga Toxin; cell reporter, cycloheximide protein synthesis inhibition counterscreen; max response, %; 300,000 tested, 12% active; in the data active = max response mostly above about 13%, no sharp cut-off; inactive = mostly below about 14%; also: read at 38.3 µM for the half of the compounds with a filed dose; 0% is about no effect
LASV entry inh: qHTS for Inhibitors of binding or entry into cells for Lassa Virus. Lassa virus pseudotype entry inhibition, cell reporter. Potency, µM (series often up to 37.9 µM), without a hit: top-dose activity change, negative = inhibition, hits mostly inhibitors. 300,000 tested, 1.2% active; calls by dose curve; tested in HEK293 cells; also: potency is read from the fitted curve at half-maximal effect; % is scaled to controls: 0 for no effect and ±100 for the full control effect; nearly all actives have a fitted effect of over 50% in size
Shiga inhibitor: A qHTS for Small Molecule Inhibitors of Shiga Toxin. Vero cells, Shiga toxin protein synthesis inhibition reporter. inhibition, % at 38.7 µM. 290,000 tested, 9.2% active. AID 2315, 2010; in the data active = inhibition mostly above about 28%, no sharp cut-off; inactive = mostly below about 43%; also: 0% is about no effect
* marks the source's active call; other numbers are inactive results; i = inactive; ? = inconclusive; · = no result shown; [ ] = another dose, or the depositor's remark. Sampled rows, rich in hits. Any-hit rate of the full collection: about 19%. Unless noted, calls follow the shape of the dose curve; as a rule, active = well fitted inhibition curve with a large enough effect; inconclusive = small, poorly fitted or top-dose-only effect, or another doubt; inactive = no such curve, though single readings can be large or run the other way.

SMILES	MARV entry inh	Pf growth 48h	Pf growth 96h	CHX counter	LASV entry inh	Shiga inhibitor
O=C(NCc1ccc(F)cc1)C1CCN(S(=O)(=O)c2cccnc2)CC1	·	10%	?	-4	·	4
O=C(c1cccnc1Nc1ccc2c(c1)CCC2)N1CCOCC1	20%	20%	·	7	24%	28
CCCc1nc2ccc(NC(=O)NCCC(=O)OCC)cc2c(=O)n1Cc1ccc(Cl)cc1	-13%	?	?	-1	7%	7
O=C1CCCN1CC(=O)N1CCCC(N2CCN(c3cccc(Cl)c3)CC2)C1 (stereo not given)	?	-7%	?	30*	28%	44*
Cn1c(SCC(=O)NC(=O)CN2CCCC2=O)nnc1-c1ccc(F)cc1	1%[46.1 µM]	9%	50%	-7	-1%[46.1 µM]	-2
CCN(CC)S(=O)(=O)c1cccc(C(=O)NC(C(=O)NC2=NCCS2)C(C)C)c1 (stereo not given)	-1%	?	18%	-3	-11%	-10
Cc1ccc(S(=O)(=O)N2CN(Cc3ccco3)c3nc4ccccc4nc32)cc1	-7%	?	?	-2	-5%	5
COc1cc(C(=O)CSc2nnc(-c3ccc(O)cc3)n2CC2CCCO2)ccc1NC(C)=O (stereo not given)	?	11%	·	3	13%	-14
CC(=O)c1cnc(Nc2nc(C)c3ccc(C)cc3n2)nc1C	-7%	12%	4%[5.75 µM]	-6	-9%	-14
Cn1nnc2cc(C(=O)Nc3ccccc3F)ccc21	?	75%	-7%	31*	-16%[46.1 µM]	55*
O=C(Nc1ccccc1)N1CCN(c2nc3ccccc3s2)CC1	9%	?	·	27*	7%	0
O=C(NCC(c1cccs1)N1CCOCC1)C1CCN(S(=O)(=O)c2c(Cl)cccc2Cl)CC1 (stereo not given)	-11%	13µM*	?	·	-15%	·
CCC(=O)Nc1cccc(C(=O)OCC(=O)c2ccccc2Cl)c1	?	36%	37%	31*	5%	74*
O=C(Nc1ccc2c(c1)OCCO2)c1ccc(Cl)cc1Cl	?	209%	?	24*	?	·
O=C(O)c1cc(S(=O)(=O)N2CCOCC2)ccc1N1CCOCC1	-22%[46.1 µM]	24%	·	10	1%	-19
CCN(CC)c1ccc(C(=O)Nn2cnc3ccccc3c2=O)cc1	?	17%	-4%	35*	-19%[46.1 µM]	76*
O=C(N/N=C/c1ccc([N+](=O)[O-])cc1)c1[nH]ncc1Br	3%[14.2 µM]	384%	-5%	47*	6%	82*
CCCn1c(NCc2cccc(OC)c2OC)nc2ccccc21	?	?	3%	25	-2%	49
O=C(Cn1nc(C(=O)O)c2ccccc2c1=O)Nc1ccc2c(c1)C(=O)c1ccccc1C2=O	·	74%	132%	24*	·	44
CN(C)CCNC(=O)/C(=C/c1ccc(-c2ccc(Cl)cc2Cl)o1)NC(=O)c1ccccc1	6.3µM*	12µM*	116%	-10	?	-22
Cc1cccc(C)c1NCc1n[nH]c(=S)n1-c1ccccc1	-6%[46.1 µM]	14%	1%	5	2%	-6
C/C(Nc1cccc(F)c1)=C(/C#N)C(N)=O	1%	14%	?	-1	-5%	-5
CC(=O)c1cccc(NC(=O)C2CCCC2)c1	-23%	34%	8%	2	-10%	-18
CC1CCCN(CCC(=O)c2ccc(Br)cc2)C1 (stereo not given)	?	-13%	0%	10	-16%	-8
O=C(O)c1cc(-c2ccc(/C=C3/SC(=S)N(Cc4ccccc4)C3=O)o2)ccc1Cl	10%[46.1 µM]	36%	10%	29*	12%	63*
SMILES	MARV entry inh	Pf growth 48h	Pf growth 96h	CHX counter	LASV entry inh	Shiga inhibitor
O=C(Nc1cccc(F)c1)c1ccc(S(=O)(=O)NCC2CCCO2)cc1 (stereo not given)	-14%	-23%	·	-2	18%	-10
Cc1ccc2nc(N/N=C/c3ccco3)cc(C)c2c1	·	?	11%	51*	·	72*
Cc1oc(C)c(C(=O)O)c1COc1ccc(C(=O)O)cc1	-11%	-19%	·	-5	18%	13
CC(=O)c1ccc(NC(=O)C2CCCC2)cc1	·	22%	45%	9.4*	·	1
O=C(NCCCNC(=O)c1ccccn1)c1cccc(F)c1	-3%[46.1 µM]	37%	5%	-1	0%[46.1 µM]	-14
O=C(CSc1nc(-c2ccccc2)ns1)N1CCOCC1	?	i	211%	39*	7%[46.1 µM]	91*
O=C(CCS(=O)(=O)c1ccccc1)Nc1ccc2c(c1)OCO2	19%[46.1 µM]	78%	?	55*	18%	112*
O=C(NC(=S)N1CCCCCC1)c1ccc(Cl)cc1Cl	-28%[46.1 µM]	?	9.3µM*	-1	-27%[46.1 µM]	12
COC(=O)c1c(NC(=O)COC(=O)CCNS(=O)(=O)c2ccc(NC(C)=O)cc2)sc(C)c1C	2%	21%	9%	·	5%	·
OCCn1c(-c2ccc3c(c2)OCO3)csc1=Nc1ccccc1	?	-7%	4%	37*	?	46*
COCCCNC(=O)CC1C[C@H](C(=O)N2CCCCC2)[C@@]2(C)c3[nH]c4ccc(OC)cc4c3CCN2C1=O (stereo not given in full)	3%	·	·	·	·	·
O=C(CSc1nc2ccccc2c(=O)n1-c1ccccc1)c1c[nH]c2ccccc12	?	?	?	1	-27%	-19
COc1cc(/C=N/NC(=O)c2nnn(-c3nonc3N)c2C(C)C)ccc1OCc1ccccc1	·	?	9.3µM*	13	·	29
O=C(c1ccccn1)N1CCN(c2cccc(C(F)(F)F)c2)CC1	-15%	21%	-6%	3	?	-12
Cc1cc(NC(=O)CSc2nc3c([nH]c4ccccc43)c(=O)n2-c2ccccc2F)no1	?	13µM*	13µM*	-1	?	-4
Cc1ccc(S(=O)(=O)NC(=O)Nc2c(C)n(C)n(-c3ccccc3)c2=O)cc1	-4%	10%	12µM*	-4	4%	-4
CCOC(=O)c1sc2nc3n(c(=O)c2c1C)CCC3	15%[46.1 µM]	26%	37%	-3	?	20
CC(C)([CH2][Sn]([CH2]C(C)(C)c1ccccc1)([CH2]C(C)(C)c1ccccc1)[O][Sn]([CH2]C(C)(C)c1ccccc1)([CH2]C(C)(C)c1ccccc1)[CH2]C(C)(C)c1ccccc1)c1ccccc1	·	·	·	-16	·	-20
C=CCn1cc(C=C2C(=O)NC(=O)NC2=O)c2ccccc21	?	·	-2%	-5	-6%	-3
CC(=O)c1ccc(NC(=O)C2CCN(S(=O)(=O)c3cccc4nonc34)CC2)cc1	4%[46.1 µM]	31%	5%	-2	11%	12
CN(C)N=Nc1ccc(-c2cn(Cc3ccccc3)cn2)cc1	?	?	4.7µM*	47*	-17%[46.1 µM]	41*
COc1ccc(/C=C/C(=O)Nc2ccccc2)cc1S(=O)(=O)N1CCOCC1	·	?	?	11*	·	17
Cc1c(O)ccc2c(CN(C)Cc3ccccc3)cc(=O)oc12	12µM*	?	-17%	12	?	44
CCC(C)NC(=O)CCn1ccc2cc(S(=O)(=O)N3CCCC3)ccc21 (stereo not given)	·	?	-24%	-3	·	-5
CCOC(=O)c1c(NC(=O)CSc2nnc(CNc3ccc(F)cc3)o2)sc(C(C)=O)c1C	2%[46.1 µM]	-16%	1.7µM*	-3	14%	39
